# For part of these data: Entries with a potency or affinity are not part of this list. The source made the active and inactive calls. Cut-off read from the data, not from the text of the source, unless noted: active = inhibition above about 80%; inactive = the rest.
# Assays:
# [1] = blockers of polyQ-driven CASP3 activation – cell-based (AID 1583); details: polyglutamine-induced caspase-3 activation, cell assay; stronger effect = higher value;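 tested at 10 µM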
# [2] = yeast 75Q aggregation reduction – 75Q-TubU reporter (AID 1593); details: Yeast 75Q polyglutamine aggregation reporter
# [3] = restoration of touch response, mutant HTT neurons – whole organism, C. elegans mechanosensory neurons, N-terminal huntingtin (AID 1599); details: C. elegans polyQ-huntingtin mechanosensory neurons, stronger effect = higher value
# [4] = blockers of cytochrome c efflux from mitochondria – biochemical, purified mitochondria (AID 1603); details: stronger effect = lower value;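 note: mouse liver mitochondria challenged with calcium chloride; signal normalized to the plate average as 100%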
# [5] = polyglutamine aggregate formation blockers (AID 1604); details: polyglutamine-induced protein aggregation inhibition assay; stronger effect = higher value; tested at 2.5 µM
# [6] = glutamate transport activators, MN-1 cells, MN-1 cell line (AID 1612); details: MN-1 motor neuron cells, stronger effect = higher value;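 note: tested at 1 µM final; 0% = mean of DMSO vehicle wells on each plate; positive means more glutamate uptake than control and negative means less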
# [7] = GFP-Q80 aggregate reduction, neuronal-like cells, cell-based, NGF-treated PC12, GFPQ80 (AID 1614); details: PC12 NGF-treated GFP-polyQ80 inclusion reduction;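 note: lower means fewer inclusions and 0 means no inclusions at all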
# [8] = 75Q-TubH aggregate inhibition, S. cerevisiae, yeast (AID 1616); details: S. cerevisiae 75Q-TubH polyglutamine aggregation suppression; stronger effect = higher value
# [9] = growth inhibition, single agent or in combination, cell-based, chromothripsis tumors, cisplatin or BGB combos (AID 1671449); details: LFS_MB_P medulloblastoma cells;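 note: cells exposed for 96 hours; 0% = vehicle DMSO and 100% = killing by high DMSO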
# [10] = growth inhibition, single agent and combos, cell-based, chromothripsis tumors, cisplatin or BGB combos (AID 1671450); details: HDN33 neuroblastoma cells, stronger effect = higher value;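 note: cells exposed to compound for four days; 0% = vehicle DMSO and 100% = cell killing by high DMSO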
# [11] = growth inhibition, single agents and combos, ICB984, cell-based, cisplatin or BGB combos, synergistic combos for chromothripsis tumors (AID 1671451; call rule not given here;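 note: cells exposed for 96 hours before readout; 0% = vehicle DMSO and 100% = killing by high DMSO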); details: ICB984 medulloblastoma cells, drug combinations, stronger effect = higher value
# [12] = growth inhibition, single agents and combos, LFS_MB_1R, cell-based, cisplatin or BGB combos, synergistic combos for chromothripsis tumors (AID 1671452); details: LFS_MB_1R medulloblastoma cells, stronger effect = higher value;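 note: cells exposed for 96 hours before readout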
# [13] = growth inhibition, single agents and combos, HTB85, cell-based, BGB or cisplatin IC20 combos, synergistic combos for chromothripsis tumors (AID 1671453); details: HTB85 osteosarcoma cells, drug combinations, stronger effect = higher value;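 note: cells exposed for 96 hours before readout; 0% = vehicle DMSO and 100% = high DMSO killing control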
# [14] = growth inhibition, single agents and combos, CRL2098, cell-based, BGB or cisplatin IC20 combos, synergistic combos for chromothripsis tumors (AID 1671454); details: CRL2098 osteosarcoma cells, drug combinations, stronger effect = higher value;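 note: cells exposed for 96 h before readout; 0% = vehicle DMSO and 100% = killing by high DMSO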
# [15] = growth inhibition, single agents and combos, HD-MB03, cell-based, BGB or cisplatin IC20 combos, synergistic combos for chromothripsis tumors (AID 1671455; in the data active = inhibition above about 83%;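 note: 0% = vehicle DMSO and 100% = high DMSO as cytotoxic control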); details: HD-MB03 medulloblastoma cells, stronger effect = higher value
# [16] = growth inhibition, single agents and combos, UWB1.289, cell-based, BGB or cisplatin combos, synergistic combos for chromothripsis tumors (AID 1671456); details: UWB1.289 ovarian carcinoma cells, stronger effect = higher value;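 note: cells exposed to compound for four days; 0% = vehicle DMSO and 100% = killing by high DMSO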
# [17] = growth inhibition, single agents and combos, LFS_MB_2R, cell-based, cisplatin combos, synergistic combos for chromothripsis tumors (AID 1671457); details: LFS_MB_2R medulloblastoma cells, stronger effect = higher value;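 note: cells exposed to compound for four days before readout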
# [18] = growth inhibition, MDA-MB-436, cell-based, BGB or cisplatin combos, synergistic combos for chromothripsis tumors (AID 1671458; call rule not given here;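 note: cells exposed for 96 hours; 0% = vehicle DMSO and 100% = killing by high DMSO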); details: MDA-MB-436 breast carcinoma growth inhibition, drug combinations, stronger effect = higher value
# [19] = UWB1.289_BRCA1 ovarian cancer growth, cell-based, BGB or cisplatin combinations (AID 1671459); details: UWB1.289 BRCA1 ovarian carcinoma, drug combinations, stronger effect = higher value
# [20] = drug combination toxicity in non-malignant astrocytes – cell-based, BGB or cisplatin IC20 combos, cytotoxicity control for chromothriptic childhood tumor combination screen (AID 1671460); details: Human astrocytes, viability inhibition, drug combinations, at 0.5 µM, stronger effect = higher value;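 note: cells exposed to compounds for 96 hours before viability readout; 0% = vehicle and 100% = killing control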
# [21] = measured here: combination with BGB IC40, at 0.05 µM
# [22] = measured here: combination with cisplatin, at 0.5 µM
# [23] = measured here: combination with cisplatin, at 5 µM
smiles,measurement,setting,value
CCC1(c2ccccc2)C(=O)NC(=O)NC1=O,inhibition,[1],-1.25%
same,score,[2],1.23
same,rescue above control,[3],9.64
same,cytochrome c release ratio,[4],0.88
same,inhibition of aggregation,[5],45.6%
same,glutamate uptake change,[6],11.7%
same,inclusion score,[7],2
same,aggregation suppression score,[8],1.66
same,inhibition,"[9]; at 0.5 µM, stronger effect = higher value",93.2% (active)
same,inhibition,"[9]; measured here: combination with BGB IC20, at 0.005 µM",-28.1%
same,inhibition,"[9]; measured here: combination with BGB IC40, at 0.005 µM",-59.2%
same,inhibition,[9]; [21],-45.6%
same,inhibition,"[9]; measured here: combination with cisplatin, at 0.5 µM, stronger effect = higher value",121%
same,inhibition,"[9]; measured here: combination with cisplatin, at 5 µM, stronger effect = higher value",-2.25%
same,inhibition,"[10]; BGB combo, at 5 µM",-9.62%
same,inhibition,[10]; at 0.5 µM,-12.9% (inactive)
same,inhibition,"[10]; cisplatin combo, at 5 µM",-2.75%
same,inhibition,"[10]; measured here: with BGB IC20 combination, at 0.5 µM",-25.3%
same,inhibition,"[10]; measured here: with cisplatin IC20 combination, at 0.5 µM",-2.08%
same,inhibition,"[10]; single agent, at 5 µM",3.79%
same,inhibition,"[11]; BGB IC20 combo, at 0.005 µM",-3.73%
same,inhibition,"[11]; BGB IC40 combo, at 0.005 µM",-9.29%
same,inhibition,"[11]; BGB IC40 combo, at 0.05 µM",-3.16%
same,inhibition,[11]; at 0.5 µM,-22.9% (inactive)
same,inhibition,"[11]; cisplatin combo, at 0.05 µM",-8.4%
same,inhibition,"[11]; cisplatin combo, at 0.5 µM",-26.1%
same,inhibition,"[11]; cisplatin combo, at 5 µM",-13.3%
same,inhibition,"[11]; measured here: 5 uM single agent, at 5 µM",-22.7%
same,inhibition,[12]; at 0.5 µM,-18.1% (inactive)
same,inhibition,[12]; [21],-31.8%
same,inhibition,[12]; [22],-10.4%
same,inhibition,[12]; [23],5.72%
same,inhibition,[13]; at 0.5 µM,-10.5% (inactive)
same,inhibition,"[13]; measured here: with BGB IC20, at 0.5 µM",-10.6%
same,inhibition,"[13]; measured here: with BGB IC20, at 5 µM",7.72%
same,inhibition,"[13]; measured here: with cisplatin IC20, at 0.5 µM",-9.45%
same,inhibition,"[13]; measured here: with cisplatin IC20, at 5 µM",10.2%
same,inhibition,"[13]; single agent, at 5 µM",-5.59%
same,inhibition,[14]; at 0.5 µM,-52.1% (inactive)
same,inhibition,"[14]; measured here: combination with BGB at IC20, at 0.5 µM",-60.5%
same,inhibition,"[14]; measured here: combination with cisplatin at IC20, at 0.5 µM",-54.7%
same,inhibition,[15]; at 0.5 µM,-4.07% (inactive)
same,inhibition,"[15]; measured here: combo with BGB at IC20, at 0.5 µM",2.98%
same,inhibition,"[15]; measured here: combo with cisplatin at IC20, at 0.5 µM",-10.5%
same,inhibition,[16]; at 0.5 µM,-5.54% (inactive)
same,inhibition,"[16]; measured here: inhibition with BGB combination, at 0.05 µM",-21.7%
same,inhibition,"[16]; measured here: inhibition with cisplatin combination, at 0.05 µM",-12%
same,inhibition,[17]; at 0.5 µM,-20.1% (inactive)
same,inhibition,[17]; [22],-6.12%
same,inhibition,[17]; [23],0.169%
same,inhibition,[18]; at 0.5 µM,-2.75% (inactive)
same,inhibition,"[18]; measured here: BGB combination, at 0.5 µM",-2.38%
same,inhibition,"[18]; measured here: BGB combination, at 5 µM",1.86%
same,inhibition,"[18]; measured here: cisplatin combination, at 0.5 µM",-5.56%
same,inhibition,"[18]; measured here: cisplatin combination, at 5 µM",-1.94%
same,inhibition,"[19]; BGB combination, concentration series, at 5 µM",22.9%
same,inhibition,[19]; at 0.5 µM,-1.68% (inactive)
same,inhibition,"[19]; cisplatin combination, concentration series, at 5 µM",16%
same,inhibition,[20],10.1% (inactive)
same,inhibition,[20]; measured here: combo with BGB IC20,11.5%
